Experimental findings from PubChem BioAssay AID612 (The Scripps Research Institute Molecular Screening Center, 2007) are described below.

Screen size: about 62,000 compounds; about 420 (0.68%) were called active. The full list was thinned out, with actives kept by preference. Values without a mark were called inactive.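 How the source made its calls: active means inhibition above the mean of all tested compounds plus 3 SD (cut at about 43% in these data); inactive means the rest.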

The target in this test is 5-hydroxytryptamine receptor 1A (Homo sapiens) (UniProt P08908). As to the kind of experiment: human 5-HT1a receptor antagonists, primary screen, cell-based, CHO, Ga15 NFAT-bla reporter (AID 612).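 Further: receptor stimulated by 5-CT agonist at 100 nM near EC80; beta-lactamase reporter measured by ratiometric fluorescence of a cleavable substrate.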 Conditions: CHO 5-HT1a Ga15 NFAT-bla reporter, antagonist mode; at 10 µM; active compounds read high.
5-hydroxytryptamine receptor 1A (Homo sapiens), sequence (P08908 whole entry, looked up): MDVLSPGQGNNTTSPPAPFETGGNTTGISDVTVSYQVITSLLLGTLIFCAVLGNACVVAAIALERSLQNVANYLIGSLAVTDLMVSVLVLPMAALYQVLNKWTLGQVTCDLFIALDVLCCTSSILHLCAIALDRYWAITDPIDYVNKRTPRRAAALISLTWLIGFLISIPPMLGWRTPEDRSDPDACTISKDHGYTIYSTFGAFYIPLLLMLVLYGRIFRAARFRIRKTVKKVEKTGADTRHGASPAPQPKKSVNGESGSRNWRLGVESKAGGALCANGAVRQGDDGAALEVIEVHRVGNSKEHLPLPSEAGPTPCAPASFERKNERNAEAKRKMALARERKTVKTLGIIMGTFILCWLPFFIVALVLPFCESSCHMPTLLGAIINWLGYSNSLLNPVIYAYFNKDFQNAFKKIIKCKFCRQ
Turning to `CCOCCCN1C(=O)CN(C2CCCCC2)C(=O)C1c1ccc(OCC)c(OC)c1` (stereo not given), the inhibition was 4.5%.

For the molecule `O=S(=O)(Nc1nccs1)c1ccc2c(c1)OCCO2`, the inhibition is -0.3%. As for `O=C(O)CC(Cn1cnnn1)c1ccccc1` (stereo not given), the figure is 0.4%; as for `Cc1cccc(NC(=O)c2ccccc2NC(=O)C(C)(C)C)n1`, 1.6%. As for `Cc1ccc(NC(=O)Cn2nc(C)c3ccccc3c2=O)c(C)c1`, the figure is 2.8%; as for `CC1CSc2nnc(CCc3ccccc3)n21` (stereo not given), 5.7%; as for `O=C(NCc1ccc2c(c1)OCO2)C1CCCN(S(=O)(=O)c2cccs2)C1` (stereo not given), -2.9%. On to `COc1ccc(C(CNC(=O)c2cccnc2SC)N2CCOCC2)cc1` (stereo not given), for which the inhibition is 5.3%. As for `CC12CN(Cc3ccccc3)CC(C)(CN(Cc3ccccc3)C1)C2=NO`, the figure is 50.1% (active).

Turning to `CCOC(=O)c1ccc(NC(=O)CSc2ncccn2)cc1`, the inhibition was -16.8%. As for `CN=C1SC(C(=O)O)CC(=O)N1C` (stereo not given), the figure is 3.6%; as for `O=c1cc(CSc2ccc(Cl)cc2)nc(N2CCOCC2)[nH]1`, -13.7%. As for `O=C(Nc1cc(C(F)(F)F)ccc1Cl)c1cc(C2CC2)on1`, the figure is 2.5%; as for `CCOC(=O)CSc1nnc(CNC(=O)c2ccco2)n1-c1ccc(F)cc1`, 5.9%; as for `O=C(CCCn1c(SCC(=O)c2ccc(F)cc2)nc2ccccc2c1=O)NCc1ccco1`, 7.8%. In the case of `CC(C)CCNC(=O)CN(C(=O)Cn1nnc(-c2ccc(F)cc2)n1)C1CCCC1`, the inhibition is 9.5%.

On to `COc1ccc(C)c(Cn2c(-c3nonc3N)nc3ccccc32)c1`, for which the inhibition is 38.7%.

For the molecule `COc1ccc(-c2ccc(Nc3ccc(S(=O)(=O)N4CCCC4)cc3)nn2)cc1OC`, the inhibition was -0.9%. As for `CCN(CC)S(=O)(=O)c1cccc(C(=O)Nc2ccccc2)c1`, the figure is 16.2%. As for `CC(c1cccnc1)N(CCN(C)C)C(=O)Nc1ccc(Cl)c(Cl)c1` (stereo not given), the figure is 3.9%.
